One assay concerns the target Solute carrier family 2, facilitated glucose transporter member 1 (Homo sapiens) (UniProt P11166). Briefly: ST_JUDE_LEISH: Cytotoxicity at 2uM final concentration against transgenic Leishmania Mexicana promastigotes LmGLUT1 that are glucose transport deficient and complemented with the human glucose transporter GLUT1. Activity is measured by DNA content using SYBR green in vitro. It counts as functional.
Sequence of Solute carrier family 2, facilitated glucose transporter member 1 (Homo sapiens) (P11166 whole entry): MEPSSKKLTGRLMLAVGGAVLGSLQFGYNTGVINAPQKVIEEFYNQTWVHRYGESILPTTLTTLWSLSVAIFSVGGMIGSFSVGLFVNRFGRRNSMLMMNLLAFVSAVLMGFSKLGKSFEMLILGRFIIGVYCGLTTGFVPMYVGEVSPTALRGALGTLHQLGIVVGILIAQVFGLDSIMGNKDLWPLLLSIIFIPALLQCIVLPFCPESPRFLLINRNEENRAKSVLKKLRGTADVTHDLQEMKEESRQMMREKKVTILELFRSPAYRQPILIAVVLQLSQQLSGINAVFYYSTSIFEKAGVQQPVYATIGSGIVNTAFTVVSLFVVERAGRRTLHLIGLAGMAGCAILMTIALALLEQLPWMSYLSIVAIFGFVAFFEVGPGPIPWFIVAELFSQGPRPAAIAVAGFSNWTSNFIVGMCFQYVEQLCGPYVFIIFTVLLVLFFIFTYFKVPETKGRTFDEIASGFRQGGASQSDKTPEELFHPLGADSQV
The inhibition is the change of the read-out against control, counted positive when it falls. Regarding `Cc1cccc2nc(-c3cccc(-c4ccc(NC(=O)CC5NC(=O)c6ccccc65)cc4)c3)[nH]c12` (stereo not given), the inhibition came to 8.73%.

Turning to `OC1CCCN(Cc2ccc(-c3ccc(-c4nc5ccccc5[nH]4)cc3)cc2)C1` (stereo not given), the inhibition amounted to 8.52%.

On to `CN(CCC(O)c1ccc(Cl)c(Cl)c1)CC1CC1C(=O)c1ccccc1` (stereo not given), for which the inhibition was found to be 4.57%.

As to `CS(=O)(=O)N(c1ccccc1)c1cc(C(=O)N[C@@H](Cc2ccccc2)[C@H](O)CNC2CC2)cc(N2CCCC2=O)c1`, the inhibition amounted to 4.45%.

In the case of `O=C(Nc1cc(F)cc(F)c1)N[C@H]1CCN(CCCCCNC(=O)C2CC2c2ccc(Cl)c(Cl)c2)C1` (stereo not given in full), the inhibition was -0.04%.

On to `C=CCOc1ccc(-c2c(C)[nH]c(C)c(Br)c2=O)cc1`, for which the inhibition worked out at 2.12%.

For `O=C(NCCNc1ccnc(Nc2ccc(F)cc2)n1)Nc1ccc2c(c1)OCO2`, the inhibition was determined as 1.78%.

For the compound `COc1ccc(Nc2nc(=Nc3ccccc3)nc(NN=Cc3cc(Cl)ccc3O)[nH]2)cc1`, the inhibition amounted to 1.37%.

As to `COC(=O)c1cccc(NC(=O)NC2CCN(c3ccnc(Nc4ccc(OC)cc4)n3)C2)c1` (stereo not given), the inhibition stood at 0.29%.

Turning to `Cc1nn(CC(C)C)c2sc(C(=O)N3CCN(S(=O)(=O)c4ccc(C#N)cc4)CC3)cc12`, the inhibition stood at 10.3%.

Regarding `O=C(Nc1ccc2c(c1)CCC2)c1cnc(N2CCN(c3ccncc3)CC2)c(Cl)c1`, the inhibition was 54.2%.

`COc1ccc(-c2cc(Nc3nc(-c4cccc(Cl)c4)nc4ccccc34)ccn2)cc1`: the inhibition was 1.11%.

On to `COc1ccc2c(NN=Cc3ccc(F)cc3)ccnc2c1`, for which the inhibition is 1.29%.

In the case of `O=C(O)CCc1ccc(-c2c[nH]c3ncc(-c4ccc5ncccc5c4)cc23)cc1`, the inhibition is 10.2%.

For `CCOc1ccc2c(=NN=Cc3ccc(OC)c(OC)c3)cc(C)[nH]c2c1`, the inhibition was determined as 4.95%.

Turning to `O=C(NCCCNc1nc2ccccc2[nH]1)c1cccc(OC(F)(F)F)c1`, the inhibition is 2.27%.

For the compound `O=C(Nc1cc(Cl)cc(Cl)c1)Nc1ccnc2ccccc12`, the inhibition stood at 2.68%.

On to `CC(C)N1CCC(N(Cc2ccc(-c3ccc(C(F)(F)F)cc3)cc2)C(=O)Cn2c(CCc3cccc(F)c3F)nc(=O)c3cccnc32)CC1`, for which the inhibition was found to be 2.74%.

`COc1ccc(-c2cccc(NC(=O)c3cccc(Cl)c3)c2)cc1CN1CCC(O)CC1`: the inhibition stood at 8.59%.

`c1ccc(CN2CCC(NCc3ccccc3-c3ccc(CNCc4ccc5c(c4)OCO5)cc3)CC2)cc1`: the inhibition amounted to 11.8%.

Consider `COc1ccccc1COc1c(C)nc(N)nc1N`, for which the inhibition is -1.13%.

Take `Cc1nc(NCCc2c[nH]cn2)cc(NCc2ccccc2)n1`: the inhibition came to 3.83%.

As to `CC1(C)C2C=C(CN3CCC(NC(=O)Nc4ccc(Cl)c(Cl)c4)CC3)C1CC2` (stereo not given), the inhibition came out at 8.89%.

Take `Cc1cc2ncn(-c3ccnc(N4CCN(CCCN5CCCC5)CC4)n3)c2cc1C`: the inhibition was determined as 4.77%.

Regarding `COC(=O)c1cccc(CNCc2ccc(-c3ccc(-c4nc5cc(F)ccc5[nH]4)s3)cc2)c1`, the inhibition was 2.57%.

As to `Cc1cc(NC(=O)NCCN2CCC(NS(=O)(=O)c3ccccc3Cl)C2)c2ccccc2n1` (stereo not given), the inhibition is -2.1%.

Take `COC(=O)c1cccc(CNCc2cccc(-c3ccc(-c4nc5ccccc5[nH]4)s3)c2)c1`: the inhibition was determined as 0.25%.

Take `COc1ccc2nccc(N3CCC(CCNCc4cc5c(cn4)OCCO5)CC3)c2n1`: the inhibition was -0.34%.

In the case of `CC(CCc1ccccc1)NCC(O)c1ccc2c3c(cccc13)C(=O)N2C` (stereo not given), the inhibition is 1.56%.

Turning to `N=C(N)Nc1nc(-c2ccc(NC(=O)Nc3cccc(-c4csc(NC(=N)N)n4)c3)cc2)cs1`, the inhibition is -0.61%.

Take `Cc1ccc(C2(C)CN(CCCOc3cccc(-c4ccc(C(=O)NC(C)C)cc4)c3)CCO2)cc1` (stereo not given): the inhibition came out at 0.12%.

Turning to `O=C(Nc1cccc(OC2CCN(Cc3ccsc3)CC2)c1)c1ccc(C(F)(F)F)cc1`, the inhibition worked out at 0.75%.

For the compound `CN1CCC(N(Cc2ccc(-c3cnc(NCc4ccccc4)nc3)cc2)S(=O)(=O)c2ccccc2)CC1`, the inhibition turned out to be 14%.

Take `O=C(Nc1cccc(C(F)(F)F)c1)NC1CCN(c2ccnc3ccccc23)C1` (stereo not given): the inhibition was found to be 1.65%.

`O=C(Nc1cccc(-c2cccc(-c3nc4cc(C(F)(F)F)ccc4[nH]3)c2)c1)c1csnn1`: the inhibition was 12.8%.

As for `Oc1ccc(CCNc2nc(NCCCOc3cccc(-c4ccccc4)c3)nc(N3CCNCC3)n2)cc1`, the inhibition stood at 2.65%.

For the compound `Cc1cc(NC(=O)c2cccs2)ccc1OC1CCN(Cc2ccc(F)cc2)CC1`, the inhibition was determined as 1.65%.

Take `CCN(CC)CCN(Cc1ccc(-c2ccc(C(F)(F)F)cc2)cc1)C(=O)Cn1c(CCc2cccc(F)c2F)nc(=O)c2cc(C)ccc21`: the inhibition stood at 5.28%.

`COc1ccc(CNCc2ccccc2)cc1-c1cccc(S(=O)(=O)NCCN2CCCC2)c1`: the inhibition was found to be 1.03%.

Turning to `O=C(Nc1ccc(Cl)c(Cl)c1)Nc1ccc2nccc(N3CCNCC3)c2c1`, the inhibition was -0.16%.

A further assay deals with Hexose transporter 1 (Plasmodium falciparum) (UniProt O97467). The assay can be described thus: ST_JUDE_LEISH: Cytotoxicity at 2uM final concentration against transgenic Leishmania Mexicana promastigotes LmPfHT that are glucose transport deficient and complemented with the Plasmodium falciparum hexose transporter. Activity is measured by DNA content using SYBR green in vitro. The class given is functional.
`Cc1cccc2nc(-c3cccc(-c4ccc(NC(=O)CC5NC(=O)c6ccccc65)cc4)c3)[nH]c12` (stereo not given): the inhibition stood at 9.29%.

For the compound `OC1CCCN(Cc2ccc(-c3ccc(-c4nc5ccccc5[nH]4)cc3)cc2)C1` (stereo not given), the inhibition was found to be 7.95%.

Consider `CN(CCC(O)c1ccc(Cl)c(Cl)c1)CC1CC1C(=O)c1ccccc1` (stereo not given), for which the inhibition came out at 4.62%.

For `CS(=O)(=O)N(c1ccccc1)c1cc(C(=O)N[C@@H](Cc2ccccc2)[C@H](O)CNC2CC2)cc(N2CCCC2=O)c1`, the inhibition came to 5.62%.

Take `O=C(Nc1cc(F)cc(F)c1)N[C@H]1CCN(CCCCCNC(=O)C2CC2c2ccc(Cl)c(Cl)c2)C1` (stereo not given in full): the inhibition is 0.55%.

As for `C=CCOc1ccc(-c2c(C)[nH]c(C)c(Br)c2=O)cc1`, the inhibition came to 2.01%.

As to `O=C(NCCNc1ccnc(Nc2ccc(F)cc2)n1)Nc1ccc2c(c1)OCO2`, the inhibition was 0.82%.

As to `COc1ccc(Nc2nc(=Nc3ccccc3)nc(NN=Cc3cc(Cl)ccc3O)[nH]2)cc1`, the inhibition stood at 2.04%.

Consider `COC(=O)c1cccc(NC(=O)NC2CCN(c3ccnc(Nc4ccc(OC)cc4)n3)C2)c1` (stereo not given), for which the inhibition stood at 0.86%.

`Cc1nn(CC(C)C)c2sc(C(=O)N3CCN(S(=O)(=O)c4ccc(C#N)cc4)CC3)cc12`: the inhibition was found to be 8.28%.

Consider `O=C(Nc1ccc2c(c1)CCC2)c1cnc(N2CCN(c3ccncc3)CC2)c(Cl)c1`, for which the inhibition was found to be 63.6%.

`COc1ccc(-c2cc(Nc3nc(-c4cccc(Cl)c4)nc4ccccc34)ccn2)cc1`: the inhibition worked out at 0.61%.

In the case of `COc1ccc2c(NN=Cc3ccc(F)cc3)ccnc2c1`, the inhibition worked out at 2.43%.

For the compound `O=C(O)CCc1ccc(-c2c[nH]c3ncc(-c4ccc5ncccc5c4)cc23)cc1`, the inhibition is 8.63%.

On to `CCOc1ccc2c(=NN=Cc3ccc(OC)c(OC)c3)cc(C)[nH]c2c1`, for which the inhibition amounted to 3.84%.

In the case of `O=C(NCCCNc1nc2ccccc2[nH]1)c1cccc(OC(F)(F)F)c1`, the inhibition is -0.62%.

For `O=C(Nc1cc(Cl)cc(Cl)c1)Nc1ccnc2ccccc12`, the inhibition was found to be 2.02%.

On to `CC(C)N1CCC(N(Cc2ccc(-c3ccc(C(F)(F)F)cc3)cc2)C(=O)Cn2c(CCc3cccc(F)c3F)nc(=O)c3cccnc32)CC1`, for which the inhibition came to 1.97%.

Consider `COc1ccc(-c2cccc(NC(=O)c3cccc(Cl)c3)c2)cc1CN1CCC(O)CC1`, for which the inhibition was 6.33%.

As for `c1ccc(CN2CCC(NCc3ccccc3-c3ccc(CNCc4ccc5c(c4)OCO5)cc3)CC2)cc1`, the inhibition was 10.4%.

Regarding `COc1ccccc1COc1c(C)nc(N)nc1N`, the inhibition is -0.61%.

Consider `Cc1nc(NCCc2c[nH]cn2)cc(NCc2ccccc2)n1`, for which the inhibition worked out at 3.44%.

Turning to `CC1(C)C2C=C(CN3CCC(NC(=O)Nc4ccc(Cl)c(Cl)c4)CC3)C1CC2` (stereo not given), the inhibition turned out to be 7.57%.

As to `Cc1cc2ncn(-c3ccnc(N4CCN(CCCN5CCCC5)CC4)n3)c2cc1C`, the inhibition is 3.43%.

Consider `COC(=O)c1cccc(CNCc2ccc(-c3ccc(-c4nc5cc(F)ccc5[nH]4)s3)cc2)c1`, for which the inhibition was 0.36%.

Take `Cc1cc(NC(=O)NCCN2CCC(NS(=O)(=O)c3ccccc3Cl)C2)c2ccccc2n1` (stereo not given): the inhibition was determined as 1.02%.

On to `COC(=O)c1cccc(CNCc2cccc(-c3ccc(-c4nc5ccccc5[nH]4)s3)c2)c1`, for which the inhibition turned out to be 2.5%.

For `COc1ccc2nccc(N3CCC(CCNCc4cc5c(cn4)OCCO5)CC3)c2n1`, the inhibition amounted to 0.24%.

Take `CC(CCc1ccccc1)NCC(O)c1ccc2c3c(cccc13)C(=O)N2C` (stereo not given): the inhibition worked out at 0.34%.

As for `N=C(N)Nc1nc(-c2ccc(NC(=O)Nc3cccc(-c4csc(NC(=N)N)n4)c3)cc2)cs1`, the inhibition was determined as 0%.

With `Cc1ccc(C2(C)CN(CCCOc3cccc(-c4ccc(C(=O)NC(C)C)cc4)c3)CCO2)cc1` (stereo not given), the inhibition is 4.27%.

On to `O=C(Nc1cccc(OC2CCN(Cc3ccsc3)CC2)c1)c1ccc(C(F)(F)F)cc1`, for which the inhibition was -0.04%.

As to `CN1CCC(N(Cc2ccc(-c3cnc(NCc4ccccc4)nc3)cc2)S(=O)(=O)c2ccccc2)CC1`, the inhibition turned out to be 12.1%.

In the case of `O=C(Nc1cccc(C(F)(F)F)c1)NC1CCN(c2ccnc3ccccc23)C1` (stereo not given), the inhibition is -0.4%.

As to `O=C(Nc1cccc(-c2cccc(-c3nc4cc(C(F)(F)F)ccc4[nH]3)c2)c1)c1csnn1`, the inhibition is 9.97%.

As to `Oc1ccc(CCNc2nc(NCCCOc3cccc(-c4ccccc4)c3)nc(N3CCNCC3)n2)cc1`, the inhibition amounted to 2.83%.

Turning to `Cc1cc(NC(=O)c2cccs2)ccc1OC1CCN(Cc2ccc(F)cc2)CC1`, the inhibition was 2.76%.

Consider `CCN(CC)CCN(Cc1ccc(-c2ccc(C(F)(F)F)cc2)cc1)C(=O)Cn1c(CCc2cccc(F)c2F)nc(=O)c2cc(C)ccc21`, for which the inhibition is 9.2%.

On to `COc1ccc(CNCc2ccccc2)cc1-c1cccc(S(=O)(=O)NCCN2CCCC2)c1`, for which the inhibition was 1.05%.

For `O=C(Nc1ccc(Cl)c(Cl)c1)Nc1ccc2nccc(N3CCNCC3)c2c1`, the inhibition stood at 0.06%.

The values above are taken from ChEMBL document CHEMBL3433997, “St. Jude Leishmania screening dataset” (2016).
